RE007 growth inh: less growth of the S. pombe RE007 Vpr strain; S. pombe RE007 Vpr strain, BacTiter-Glo ATP luminescence, 24 h; Potency, µM (highest dose often 92.2 µM), without a hit: at the top dose activity change, negative = less growth, most hits filed as inhibitors; actives 0.21% (n = 360,000); active = well fitted falling curve with a large enough effect; inconclusive = small, poorly fitted or top-dose-only effect; inactive = no such curve, though single readings can be large or run the other way; also: % is scaled to controls: 0 for no effect and ±100 for the full control effect; nearly all actives have a fitted effect of over 50% in size
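Fission yeast strain RE007, carrying one chromosomally integrated HIV-1 vpr copy, was seeded at OD 0.01 in PMG+AL medium with 23 nL pinned compound. After 24 h at 30 °C and 99% humidity, viability was read by BacTiter-Glo luminescence.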
Sm TGR block: S. mansoni TGR enzyme inhibition | actives 3% (n = 360,000) | Q962Y6 | Potency, µM (highest dose often 114 µM), without a hit: top-dose activity change, negative = inhibition, hits mostly inhibitors | purified TGR, DTNB reduction, TNB absorbance 405 nm; also: % is scaled to controls: 0 for no effect and ±100 for the full control effect; nearly all actives have a fitted effect of over 60% in size
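First, TGR (20 nM dispensed) and NADPH were mixed with compound. Second, a 15 min room-temperature incubation followed. Third, further NADPH and then DTNB were added to start the reaction. Finally, TNB absorbance was monitored kinetically.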
TbPYK inhibitor: blocks Trypanosoma brucei pyruvate kinase; Potency, µM (highest dose often 76.8 µM), for inactives: at the highest dose activity, negative = inhibition, usual class: inhibitors; TbPYK enzyme, Kinase-Glo Plus ATP luminescence, 45 min; actives 0.12% (n = 410,000); also: % is scaled to controls: 0 for no effect and ±100 for the full control effect; nearly all actives have a fitted effect of over 50% in size
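Luminescence from Kinase-Glo Plus, added after a 45-minute room-temperature reaction, served as the end-point read-out. The enzyme and substrate were preincubated with compound before ADP (130 uM final) initiated turnover. Concentration-effect curves came from normalized qHTS data.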
LmPK inhibitor: inhibitors of Leishmania mexicana pyruvate kinase; Potency, µM (titrated, usually from 57.5 µM), for inactives: at the highest dose activity change, negative = inhibition, most hits filed as inhibitors; AID 1721; purified LmPK, Kinase-Glo ATP luminescence, 1 h; actives 0.37% (n = 290,000); Q27686; also: % is scaled to controls: 0 for no effect and ±100 for the full control effect
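Pyruvate kinase activity monitored as ATP production (luciferase luminescence). Conditions: 0.1 nM enzyme, 0.5 mM PEP, 0.1 mM ADP, 1 h, RT; normalized against uninhibited and no-enzyme wells.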
NS1 function inh: blocks influenza NS1 protein function | AID 2326 | Potency, µM (titrated, usually from 46.1 µM), for the others: at the highest dose activity, positive = more growth | actives 0.4% (n = 270,000); calls by dose curve; also: actives are rising curves; nearly all actives have a fitted effect of over 50% in size
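Read-out: OD600 growth recovery of NS1-expressing budding yeast. Cells grown overnight at 30C in -URA glucose medium, washed, resuspended and diluted 1:100 in 2% galactose assay medium, pH 6.0. Same strain lacking NS1 served as positive control.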
Giardia FBPA inh: inhibitors of Giardia lamblia fructose-1,6-bisphosphate aldolase. AID 2451. A8B2U2. Potency, µM (titrated, usually from 59.6 µM), for inactives: at the highest dose activity, negative = inhibition, hits mostly inhibitors. purified Giardia FBPA. actives 0.71% (n = 290,000); also: % is scaled to controls: 0 for no effect and ±100 for the full control effect; nearly all actives have a fitted effect of over 55% in size
Target sequence (A8B2U2 whole entry, looked up): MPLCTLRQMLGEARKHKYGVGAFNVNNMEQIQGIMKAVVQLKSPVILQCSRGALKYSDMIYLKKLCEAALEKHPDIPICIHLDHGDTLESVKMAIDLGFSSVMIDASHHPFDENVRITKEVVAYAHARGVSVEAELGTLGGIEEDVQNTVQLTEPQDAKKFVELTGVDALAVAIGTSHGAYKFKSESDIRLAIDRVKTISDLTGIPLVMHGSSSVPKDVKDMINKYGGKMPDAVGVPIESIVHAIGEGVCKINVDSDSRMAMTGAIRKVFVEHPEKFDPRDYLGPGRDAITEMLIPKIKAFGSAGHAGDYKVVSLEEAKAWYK
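40 nM FBPA preincubated 10 min at RT with compound (up to 57.5 uM final), then substrate plus GAPDH/TPI/NAD/arsenate coupling and diaphorase/resazurin added. Fluorescence read after 20 min at RT, 525/598 nm.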
Numbers without * were called inactive; ? = inconclusive; . = no result given; [ ] = another dose, or the depositor's remark. In the library only some 3.5% were active in any assay of this set; here they are far more common. Unless noted, calls follow the shape of the dose curve; as a rule, active = well fitted curve in the direction sought with a large enough effect; inconclusive = small, poorly fitted or top-dose-only effect, or another doubt; inactive = no such curve, though single readings can be large; an effect the other way counts as inactive or inconclusive. Potency is read from the fitted curve at half-maximal effect.

SMILES	RE007 growth inh	Sm TGR block	TbPYK inhibitor	LmPK inhibitor	NS1 function inh	Giardia FBPA inh
CC(C)NS(=O)(=O)c1ccc2c(c1)oc(=O)n2C	22%	89µM*	0%	3%	3%	-2%
Cc1ccc(-n2sc3ccccc3c2=O)cc1	6.3µM*	?	7.9µM*	20µM*	-40%	?
CC(=O)N1CCn2c3c(c(=O)c4cc(C)ccc42)CCC31 (stereo not drawn)	0%	20µM*	-6%	9%	6%	?
CCOc1ccccc1NC(=O)CCS(=O)(=O)c1cccs1	3%	56µM*	-8%	6%	4%	-12%
CCCCn1c(-c2cccs2)nc2nc3ccccc3nc21	-14%	14%	4%	10%	-28%	.
CN(C)c1ccc(C(C[N+](=O)[O-])c2c(N)n(C)c(=O)n(C)c2=O)c(F)c1C#N (stereo not drawn)	?	-3%	-5%	-4%	-92%	-1%
CN(C)c1cc(Cl)c2nonc2c1N	-12%	50µM*	1%	0%	11%	-19%
C/C(CCc1oc2ccc(Cl)cc2c1-c1ccc(C)o1)=N\O	-26%	25µM*	-9%	-8%	-21%	-8%
CC(C)C(C(=O)NCc1ccco1)N(C(=O)CNS(=O)(=O)c1ccc(Cl)cc1)C1CCCC1 (stereo not drawn)	0%	45µM*	1%	-7%	-7%	-15%
O=C(NCC1CCCO1)c1c[nH]c2ccc(S(=O)(=O)Nc3ccc(F)cc3F)cc2c1=O (stereo not drawn)	.	-1%	4%	.	.	.
Cc1ccc(C2CC(=O)N(Cc3ccccc3F)c3c2c(C)nn3-c2nc(C)cc(C)n2)cc1 (stereo not drawn)	.	7%	4%	.	.	.
Cc1ccc(C(=O)COC(=O)C(CC(C)C)NC(=O)C2CCC(C)CC2)cc1 (stereo not drawn)	.	-2%	1%	.	.	.
CCOc1ccc(C(C)=O)cc1CC(C(N)=O)C(N)=O	3%	-20%	13%	10%	13%	0%
CC(C)c1ccc(S(=O)(=O)/N=C2\C=C(NS(=O)(=O)c3ccccc3)C(=O)c3ccccc32)cc1	?	?	0%	-1%	6%	?
Cc1cccc(Nc2nn3c(=O)c4ccccc4nc3s2)c1	-2%	-1%	4%	4%	7%	0%
COc1ccc(NC(c2ccccc2)c2ccncc2)cc1 (stereo not drawn)	-12%	40µM*	2%	3%	14%	?
CCn1ccc2c(OCC(=O)Nc3ccc(C)c(Cl)c3)cccc2c1=O	.	-18%	-7%	.	.	.
CCc1ccc2c(c1)C(NC(C)=O)C(=O)N2CCN1CCOCC1 (stereo not drawn)	3%	89µM*	-23%	-6%	4%	30%
CC(=O)Nc1ccc(S(=O)(=O)NC2(C(F)(F)F)NC(=O)N(CCc3ccc(F)cc3)C2=O)cc1 (stereo not drawn)	.	-30%	10%	.	.	.
COc1ccc(-c2nc(CN3CCC(C(=O)NCCCOC(C)C)CC3)c(C)o2)cc1OC	.	-2%	1%	.	.	.
COc1ccc2c(c1)C(=O)[C@@H](OC(=O)NCc1ccco1)[C@H](c1ccc(OC)c(Br)c1)O2	.	.	.	.	.	4%
Cc1ccn2c(c1)nc(=S)n2C(=O)c1ccccc1	-2%	0%	-28%	?	-15%	-3%
Cc1ccc2c(c1)C1CN(C)CCC1N2C(=O)c1ccc(Br)o1 (stereo not drawn)	-7%	?	0%	3%	-3%	-6%
Cc1cc(C)cc(NC(=O)N2CCC(N3CCCCC3)CC2)c1	.	0%	-11%	.	.	.
N#Cc1c(N)sc2c1CCCCCC2	-10%	2%	-17%	-1%	-91%	-18%
Brc1ccc(Nc2c3c(nc4nncn24)CCC3)cc1	.	35µM*	-7%	.	.	.
CCC1CC2CC3c4[nH]c5ccc(OC)cc5c4CCN(C2)C13 (stereo not drawn)	.	.	-11%[157 µM]	.	.	.
Cc1ccc(-c2nc(S(=O)(=O)c3ccc(C)cc3)c(N(C)C)o2)cc1	11%	2.5µM*	42%	0%	-5%	?
